Sampled rows, rich in hits. Any-hit rate of the full collection: about 4%.
MITF TRPM1 inh: inhibitors of MITF-driven TRPM1 promoter in melanoma cells. SK-MEL-5 TRPM1 promoter luciferase, 24 h. actives 0.83% (n = 330,000). inhibition, % at 12.5 µM. AID 488899;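 active means mean inhibition across replicates of 60% or more, whatever share of single replicates reaches that level; inconclusive means some that reach 60%, reason not given; inactive means mean inhibition across replicates below 60%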
LMP1 NFkB inh: inhibitors of Epstein-Barr LMP1-induced NF-kappaB reporter; inhibition, % at 12.5 µM; AID 504558; LMP1-induced NF-kappaB luciferase reporter cells, luminescence; actives 0.69% (n = 350,000); in the data active means inhibition above about 41%; inconclusive means no clear call, values can overlap the other calls
TROY signal inh: inhibitors of TROY-dependent NF-kB signaling | Q293 LMP1-TROYcd NF-kB luciferase reporter, 4 h | inhibition, % at 10 µM | actives 0.98% (n = 360,000) | AID 1347056;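 active means compounds whose plate-normalised and pattern-corrected inhibition of the luciferase reporter signal at the single screening dose is 50% or more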
HIF-2a inh: HIF-2a inhibition | 786-0 RCC cells HIF-2a reporter, luciferase luminescence, overnight | inhibition, % at 18.8 µM | actives 0.72% (n = 360,000);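 active means inhibition of the luminescence signal of 40% or more relative to plate controls, in a single-dose primary screen at 18.75 µM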
TWEAK Fn14 block: inhibitors of TWEAK-Fn14 interaction signaling | actives 2% (n = 360,000) | inhibition, % at 10 µM | TWEAK-stimulated Fn14 reporter cells, luciferase luminescence, 8 h; in the data active means inhibition above about 50%
Peg3 promoter: reduces Peg3 promoter-driven luciferase expression in HeLa; HeLa PEG-Prom luciferase reporter, luminescence, overnight; inhibition, % at 20 µM; actives 1.7% (n = 360,000);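 active means inhibition of at least 50% at 20 µM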
Hits are given with their value; n = inactive; u = inconclusive; x = not tested or not shown.

SMILES	MITF TRPM1 inh	LMP1 NFkB inh	TROY signal inh	HIF-2a inh	TWEAK Fn14 block	Peg3 promoter
Cc1cc(-c2ccccc2)cc(-c2ccccc2)[n+]1CCc1ccccc1	65	n	n	n	n	n
COc1ccc(C)cc1NC1=NC(C)(C)CS1	n	n	n	n	n	n
COc1ccccc1-n1c(Cc2ccccc2)nc2ccccc2c1=O	n	n	n	n	n	n
N#Cc1ncc(N=Cc2ccc(N(CCCl)CCCl)cc2)s1	n	59	n	n	53	n
C[C@H]1COc2cc(N3CCN(C)CC3)ccc2S(=O)(=O)N1	x	x	n	n	n	x
COC(=O)C1=C(c2ccc(F)cc2OCc2ccccc2)C[C@@H]2CC[C@H]1N2C(=O)NC(C)C	n	49	n	n	n	n
CCCCNC(=O)c1c(N)n(Cc2ccc3c(c2)OCO3)c2nc3ccccc3nc12	n	n	59	n	51	n
O=CNc1ccc(OP(=O)(Oc2ccccc2)Oc2ccccc2)cc1	n	n	n	n	n	n
C[C@@H]1CN([C@@H](C)CO)C(=O)CCCn2nncc2CO[C@@H]1CN(C)C(=O)Oc1cccc2ccccc12	x	n	n	n	n	n
CCCCCn1c(N)c(C(=O)NCCN2CCOCC2)c2nc3ccccc3nc21	n	n	n	n	n	n
COc1ccc(C(=O)O)cc1OC	n	n	n	n	n	n
CCCCn1nnnc1C(CCc1ccccc1)N1CCC(n2c(=O)[nH]c3ccccc32)CC1 (stereo not given)	x	x	n	n	n	82
COc1c2c(cc3c1OCO3)CCN(C)C2	n	79	n	n	n	n
C[N+](C)(C)CC1CCCC(C[N+](C)(C)C)C1=O (stereo not given)	n	n	n	n	n	83
N#CC1c2ccccc2-n2nncc2CN1S(=O)(=O)c1cc(Cl)cc(Cl)c1 (stereo not given)	n	n	n	n	n	n
O=C(O)c1cc[c]([Hg][Cl])cc1	n	n	n	n	65	n
O=C1CN=C(c2ccc[nH]2)c2cc(Cl)ccc2N1	n	57	n	n	n	n
CC[C@H]1CN2CCC1C[C@H]2[C@H](O)c1ccnc2ccc(OC)cc12 (stereo not given in full)	n	69	n	n	n	n
O=P1(c2ccccc2)Nc2ccccc2N1c1ccccc1 (stereo not given)	n	n	n	n	n	n
Clc1ccc(C[n+]2c(-c3ccccc3)cc(-c3ccccc3)cc2-c2ccccc2)cc1	92	u	51	n	73	88
CCCCn1nnnc1C(C1CC1)N1CCC(n2c(=O)[nH]c3ccccc32)CC1 (stereo not given)	x	x	n	n	n	n
O=C1CN=C(c2ccccc2Cl)c2cc(Br)ccc2N1	n	n	n	n	n	n
COC(=O)C1=C(c2ccc(F)cc2OCc2ccccc2)C[C@@H]2CC[C@H]1N2C(=O)NC1CCCCC1	n	n	n	n	n	n
O=C1NCN(c2ccccc2)C12CCN(C(c1ccccc1OC(F)(F)F)c1nnnn1-c1ccc3c(c1)OCCO3)CC2 (stereo not given)	x	x	n	n	n	n
Cc1ccccc1-c1ccc2n1Cc1cnnn1-c1ccccc1-2	n	n	n	n	n	n
SMILES	MITF TRPM1 inh	LMP1 NFkB inh	TROY signal inh	HIF-2a inh	TWEAK Fn14 block	Peg3 promoter
CCCCn1c(NC(=O)c2ccco2)c(C(=O)OCC)c2nc3ccccc3nc21	n	n	52	n	n	n
COC(=O)C1=C(c2ccc(OCc3ccccc3)c(F)c2)C[C@@H]2CC[C@H]1N2C	x	n	52	n	n	n
COc1ccc(-n2c(/C=C/c3ccc(O)cc3)nc3ccccc3c2=O)cc1	n	n	n	n	n	n
CCN(CC)CCNC(=O)c1c(O)c2ccccc2n(Cc2ccccc2)c1=O	n	n	n	n	n	n
CCCCn1c(N)c(C(=O)NCc2cccs2)c2nc3ccccc3nc21	n	n	68	n	n	n
CCOc1ccc(-c2cc(C)[n+](CCc3ccc(OC)c(OC)c3)c(-c3ccc(OCC)cc3)c2)cc1	97	n	53	n	n	59
CCC(c1nnnn1Cc1ccccc1)N1CCC(n2c(=O)[nH]c3ccccc32)CC1 (stereo not given)	x	x	n	n	n	75
COC(=O)C1=C(c2ccc(OCc3ccccc3)cc2)C[C@@H]2CC[C@H]1N2C(=O)NC1CCN(Cc2ccccc2)CC1	n	n	n	n	n	86
COC(=O)C1=C(c2ccccc2OCc2ccccc2)C[C@@H]2CC[C@H]1N2C	x	n	n	n	n	n
COC(=O)C1=C(c2ccc(OCc3ccccc3)cc2)C[C@@H]2CC[C@H]1N2C	x	n	57	n	n	n
Nc1c(C(=O)NCCCc2ccccc2)c2nc3ccccc3nc2n1Cc1cccs1	n	n	n	n	n	n
CC(=NCCN1CCCCC1)c1c(O)n(-c2ccc(Cl)cc2)c(=O)[nH]c1=O	n	n	n	n	n	n
O=C(C1CCCN(c2nnc(-n3cccc3)s2)C1)N1CCC2(CC1)OCCO2 (stereo not given)	n	n	x	n	74	n
C[n+]1c(-c2ccccc2)cc(-c2ccc(O)cc2)cc1-c1ccccc1	n	n	n	n	n	n
COc1cc2c(cc1OC)C13CCN4CC5=CCOC(CC(=O)O)C(C5CC41)C3N2 (stereo not given)	n	n	n	n	n	n
CCCCn1c(NS(=O)(=O)c2ccc(C)cc2)c(C(=O)OCC)c2nc3ccccc3nc21	n	n	63	n	58	n
CCN(CC)CCCNC(=O)c1c(O)c2ccccc2n(Cc2ccccc2)c1=O	n	n	n	n	n	54
COc1ccc2c(c1OC)C(=O)O[C@H]2[C@@H]1c2cc3c(cc2CCN1C)OCO3	n	n	n	n	n	n
CCn1nc(/C=C/c2ccccc2)nc2c(=O)n(C)c(=O)nc1-2	104	72	83	n	106	94
C=CCSc1nc2c(c(-c3ccsc3)c1C#N)CN(C)CC2	n	n	n	n	n	n
CCN1C(=O)/C(=C/c2ccc(N(CC)CC)cc2OC)C(=O)NC1=S	n	n	n	n	67	90
C[N+](C)(C)CC1CCCc2ccccc2C1=O (stereo not given)	n	n	n	n	n	n
O=C1NC(=O)N(c2ccccc2)C(=O)/C1=C/c1ccc(Sc2ccccc2)o1	n	n	n	n	n	50
COC(=O)C1=C(c2ccc(OCc3ccccc3)cc2)C[C@@H]2CC[C@H]1N2C(=O)NCCN1CCOCC1	n	n	n	n	n	n
CCCCCCn1c(N)c(C(=O)NCCN2CCOCC2)c2nc3ccccc3nc21	n	n	x	n	56	n
CC[C@H]1CN2CCC1C[C@@H]2[C@@H](O)c1ccnc2ccc(OC)cc12 (stereo not given in full)	n	n	n	n	n	n
CCOc1ccc(-c2cc(C)[n+](CCO)c(-c3ccc(OCC)cc3)c2)cc1	63	n	n	n	n	n

High-throughput results deposited in PubChem by several laboratories.
